Laboratory results from PubChem BioAssay (NCI).
This is part of a sample that, as a whole, favours compounds with a hit. Of some 83,000 tested, about 20% had one in any assay.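 Growth was measured after 48 h exposure to one concentration of compound in 96-well plates. Values under 10 count as active.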 Unmarked numbers belong to inactive results. Active and inactive are the calls of the source.

Legend:
Assay in all cases: NCI-60 one-dose screen, 48 h (100 = growth as untreated, 0 = no growth, -100 = all killed)
Details in all cases: 10 µM
[1] = system: RPMI-8226 leukemia
[2] = system: OVCAR-8 ovarian
[3] = system: OVCAR-5 ovarian
[4] = system: OVCAR-4 ovarian
[5] = system: SK-OV-3 ovarian
[6] = system: IGROV1 ovarian
[7] = system: OVCAR-3 ovarian
[8] = system: HS 578T breast
[9] = system: NCI/ADR-RES ovarian

SMILES | growth [1] | growth [2] | growth [3] | growth [4] | growth [5] | growth [6] | growth [7] | growth [8] | growth [9]
O=C(CN1CCN(C(=O)c2ccccc2)CC1)Nc1ccccc1SCc1ccccc1 | 68.3% | 87.3% | 96.4% | 77.2% | 89.5% | 84.2% | 91.5% | 83.9% | 78.4%
COc1ccc2nc3cc(Cl)ccc3c(Nc3cc(CN4CCCC4)c(O)c(CN4CCCC4)c3)c2n1 | -3.6% (active) | 10.5% | 6.64% (active) | -16.3% (active) | 29.8% | 27.6% | 23.9% | 15.5% | 10.1%
COc1cc(/C=C/c2cc(/C=C/c3ccc(O)c(OC)c3)[nH]c(=O)n2)ccc1O | 62.5% | 58.7% | 102% | 54% | 71.6% | 93.1% | 59.3% | 53.9% | 90.7%
O=C(N/N=C/c1cc([N+](=O)[O-])ccc1O)c1cccc2ccccc12 | 21.5% | 22.8% | 47.2% | 20.2% | 41% | 39.8% | 27.2% | 64.1% | 10.6%
CSc1nc2c(c(=O)n1C)CN(Cc1ccccc1)C(=O)CN2 | 109% | 106% | 94.4% | 91% | 99% | 97.6% | 98.6% | 101% | 85.5%
CN(C)c1nc(N)c2nccnc2n1 | 110% | 110% | 100% | 104% | 110% |  | 105% | 105% | 99.2%
O=C(CSc1nccc(Nc2cccc3ccccc23)n1)c1ccc(Cl)cc1 | 80% | 92.3% | 87.4% | 98.7% | 86.4% | 69% | 99.5% | 99.7% | 93.7%
CCOC(=O)c1cocc1C(=O)O | 114% | 105% | 105% | 100% | 106% | 113% | 103% | 100% | 107%
CCCc1nc(C(C)(C)O)c(C(=O)O)n1Cc1ccc(-c2ccccc2-c2nn[nH]n2)cc1 | 104% | 91.7% | 104% | 100% | 106% | 114% | 117% | 102% | 105%
Nc1nccc(OCCO)n1 | 108% | 109% | 101% | 109% | 102% | 107% |  | 107% | 103%
NC1=NC(c2ccc(Cl)cc2)C2=C(N1)/C(=C/c1ccc(Cl)cc1)CCC2 (stereo unspecified) | -12.4% (active) | 41.2% | 112% | 76.1% | 80.6% | 85.2% | 39.1% | 100% | 92.9%
CC1OC2CC(=O)OC2C2=C1C(=O)c1c(O)c3c(c(O)c1C2=O)C1CC(O)C3(O)C(C)O1 (stereo unspecified) | -6.28% (active) | 5.64% (active) | -47.3% (active) | -99.6% (active) | 8.13% (active) | -36.7% (active) | -34.1% (active) | -12.3% (active) | 1.39% (active)
C=C1CCC2(C#N)[C@H]3[C@H](CC[C@@H]2C)[C@@H](C)C[C@@H](CC(C)(C)NC(=O)CN2CCC2=O)[C@H]13 (stereo partly specified) | -11.3% (active) | 54.8% | 63.5% | 62.4% | 89.7% | 28.7% | 65.6% | 74.3% | 59.2%
O=C1c2ccccc2C(=O)N1CCCCNc1ccccc1 | 30.5% | 101% | 101% | 107% | 113% | 141% | 91% | 103% | 103%
CC(=O)COc1ccc(Cl)cc1Cl | 86.7% | 107% | 112% | 116% | 122% |  | 120% | 117% | 111%
COc1cccc(-c2nc3sccn3c2-c2cccc(S(C)(=O)=O)c2)c1 | 95.9% | 101% | 96.3% | 107% | 114% | 99% | 113% |  | 92.5%
COc1cc(C2CC(c3cc(Cl)c(C)cc3O)=NN2c2ccc(S(N)(=O)=O)cc2)cc(OC)c1OC (stereo unspecified) | 11.9% | 34.4% | 19.4% | 33.1% | 14.5% | 3.35% (active) | 20.7% | 30.3% | 3.9% (active)
CSc1nc(S(C)(=O)=O)nc2[nH]c(=O)[nH]c12 | 123% | 108% | 96.3% | 117% | 115% |  | 115% | 111% | 110%
CC(C)(C)c1nn(-c2ccccc2)c2c1CC1(CN2Cc2ccc(Cl)cc2)C(=O)c2ccccc2C1=O | 59.5% | 105% | 103% | 72.9% | 93.3% |  | 78.1% | 110% | 84.3%
CC(C)Cc1ccc([C@H](C)C(=O)O)cc1 | 115% | 107% | 107% | 115% | 119% | 116% | 111% | 110% | 108%
COc1ccc(/C=C/C(=O)C(=O)/C=C/c2ccc(OC)c(OC)c2)cc1OC | 3.5% (active) | 19.5% | 60.5% | 61.9% | 97.8% | 10.1% | 3.9% (active) | 31.5% | 71.7%
Cc1ccc(N=Nc2ccccc2)cc1 | 100% | 106% | 99.7% | 108% | 89.4% | 102% | 105% |  | 102%
NNC(=O)Oc1c(Cl)cc(Cl)cc1[N+](=O)[O-] | 105% | 109% | 104% | 113% | 102% | 101% | 107% | 104% | 101%
Cc1noc(C)c1CSc1ccccc1C(=O)N1CCN(c2cccc(C(F)(F)F)c2)CC1 | 54.3% | 94.2% | 88.1% | 67% | 75.3% | 83.7% | 82.1% | 90.4% | 72.3%
O=C1Cc2cc(CCN3CCN(c4nsc5ccccc45)CC3)c(Cl)cc2N1 | 78.9% | 93.7% | 108% | 84.1% | 121% | 101% | 97.6% | 103% | 98.4%
COc1ccccc1N1CCCSC1=Nc1ccccc1 | 43.6% | 104% | 93.9% | 151% | 113% |  | 94.1% | 117% | 103%
C=CCSC(CC)(CC)C(=O)NC | 101% | 105% | 104% | 109% | 105% | 113% | 112% | 106% | 107%
Cc1ccc(C2NC(=S)N3C(c4ccc(C)cc4)NC(=S)N23)cc1 (stereo unspecified) | 6.55% (active) | 35.7% | 81.6% | 117% | 49% |  | -20% (active) | 26.4% | 19%
O=C1c2ccccc2C(=O)c2c1ccc(C(Br)Br)c2Cl | -15.5% (active) | 17.1% | 104% | 35.5% | 93.4% | -43.2% (active) |  | 85.6% | 64.6%
